The record followed here is PubChem BioAssay (NCI).

Structures are written as SMILES. This is part of a sample that, as a whole, favours compounds with a hit. Of some 83,000 tested, about 20% had one in any assay.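 Negative percent growth values reflect cell death: -40 means 40% of the cells present at the start died, and -100 means all died.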 Values without a mark were called inactive. Calls of active or inactive are those of the source. Rule for the calls: active = growth percent below 10; inactive = the rest.

The first assay relates to A498 renal. The assay is described as follows: NCI-60 one-dose screen, 48 h (100 = growth as untreated, 0 = no growth, -100 = all killed). The conditions noted are these: 10 µM.
As to `COC(=O)CCc1c[nH]c2ccc(N(CCCl)CCCl)cc12`, the growth was 84.3%.
For `Nc1c(F)cc(-c2nc3cc(F)ccc3[se]2)cc1F`, the growth is 38.9%.
`COC(=O)[C@@]1(C)CC[C@]2(C)CC[C@]3(C)C4=CC=C5C(=CC(=O)C(O)=C5C)[C@]4(C)CC[C@@]3(C)[C@@H]2C1`: the growth was -97.9% (active).
Same read-out and setting: the result for `COC(=O)[C@@H](C)C[C@H](Cc1ccccc1)NC(=O)c1nc([C@@H](C[C@H](C(C)C)N(C)C(=O)[C@@H](NC(=O)[C@H]2CCCCN2C)C(C)C)OC(C)=O)sc1C` reads -19.3% (active).
The same measure, in the same setting: next, `CC(=O)O[C@H](C[C@H](C(C)C)N(C)C(=O)[C@@H](NC(=O)[C@H]1CCCN1C)C(C)C)c1nc(C(=O)N[C@@H](Cc2ccccc2)C[C@H](C)C(=O)O)c(C)s1`: -2.65% (active); `CCOC(=O)[C@@H](C)C[C@H](Cc1ccccc1)NC(=O)c1csc([C@@H](C[C@H](C(C)C)N(C)C(=O)[C@H](CCC(C)C)NC(=O)[C@H]2CCCCN2C)OC(C)=O)n1`: -11.5% (active); `COC(=O)C12CC(NC(=O)c3csc([C@@H](C[C@H](C(C)C)N(C)C(=O)[C@@H](NC(=O)[C@H]4CCCCN4C)C(C)C)OC(C)=O)n3)(C1)C2`: -1.32% (active).
Same read-out and setting: next, `Clc1ccc2nnnn2n1`: 78.7%.
Take `CC[C@H](C)[C@H](NC(=O)[C@H]1CCCCN1C)C(=O)N(C)[C@H](C[C@@H](O)c1nc(C(=O)N[C@@H](Cc2ccccc2)C[C@H](C)C(=O)O)cs1)C(C)C`: the growth was 76.2%.
Take `N#C[S-].[Au+].c1ccc(CN2[CH-]N(Cc3ccccc3)C(c3ccccc3)=C2c2ccccc2)cc1`: the growth is -37.3% (active).
`CCCCCCCCCCCCNC(c1ccccc1)C(O)c1ccccc1` (stereo unspecified): the growth was 116%.

The subject of the next assay is HL-60(TB) leukemia. The description is as above. The conditions noted are these: 10 µM unless noted.
As for `COC(=O)[C@@H](C)C[C@H](Cc1ccccc1)NC(=O)c1nc([C@@H](C[C@H](C(C)C)N(C)C(=O)[C@@H](NC(=O)[C@H]2CCCN2C)C(C)C)OC(C)=O)sc1C`, the growth was -33.5% (active).
The same measure, in the same setting: next, `CCCCCSC1C2C(=O)C(Br)=CC13CCNc1c(O)c4c5c(c13)=[N+]2CCC=5C=N4` (stereo unspecified): -40.8% (active); `CC1=C(CCCOC(=O)CN)C2=C(C)C3(CC3)[C@@](C)(O)C(=O)C2=C1`: 75.2%.
The same measure, in the same setting: the result for `COC(=O)CC[C@H](Cc1ccccc1)NC(=O)c1csc([C@@H](C[C@H](C(C)C)N(C)C(=O)[C@@H](NC(=O)[C@H]2CCCCN2C)C(C)C)OC(C)=O)n1` reads 4.63% (active); that for `COC(=O)CC12CC(NC(=O)c3csc([C@@H](C[C@H](C(C)C)N(C)C(=O)[C@@H](NC(=O)[C@H]4CCCCN4C)C(C)C)OC(C)=O)n3)(C1)C2`, -29.6% (active); that for `O=C1CNC(c2ccccc2)c2cc(Cl)ccc2N1` (stereo unspecified), 97.5%.
On the same count and under the same terms, the result for `CC1(C)N=C(N)N=C(N)N1c1cccc(CCCCc2ccc(Cl)c(S(=O)(=O)F)c2)c1` reads 18.8%; that for `CC(=O)O[C@H](C[C@H](C(C)C)N(C)C(=O)[C@@H](NC(=O)[C@H]1CCCCN1C)C(C)C)c1nc(C(=O)N[C@@H](Cc2ccccc2)C[C@H](C)C(=O)O)c(C(C)C)s1`, -41.4% (active).
For the compound `COC(=O)[C@@H](C)C[C@H](Cc1ccccc1)NC(=O)c1csc(CC[C@H](C(C)C)N(C)C(=O)[C@@H](NC(=O)[C@H]2CCCCN2C)C(C)C)n1`, the growth was -34.4% (active).
Turning to `CCOP(=O)(NC[C@H]1O[C@](O)(CO)[C@@H](O)[C@@H]1O)OCC`, the growth is 101%.
Still for that read-out and setting: the result for `COc1cc([C@@H]2c3cc4c(cc3[C@H](OC(C)=O)[C@H]3COC(=O)[C@H]23)OCO4)cc(OC)c1OC` reads -24.8% (active).
Still for that read-out and setting: the result for `COC(=O)[C@@H](C)C[C@H](Cc1cn(C)c2ccccc12)NC(=O)c1csc([C@@H](C[C@H](C(C)C)N(C)C(=O)[C@@H](NC(=O)[C@H]2CCCCN2C)C(C)C)OC(C)=O)n1` reads -39.1% (active); that for `CCOC(=O)[C@@H](C)C[C@H](Cc1ccccc1)NC(=O)c1csc([C@@H](C[C@H](C(C)C)N(C)C(=O)[C@@H](NC(=O)[C@H]2CCCCN2C)C(C)(C)C)OC(C)=O)n1`, -33.2% (active).
The same measure, in the same setting: the result for `CC1=C(CCCNS(C)(=O)=O)C2=C(C)C3(CC3)[C@@](C)(O)C(=O)C2=C1` reads 14%; that for `COC(=O)[C@@H](C)C[C@H](Cc1ccccc1)NC(=O)c1cccc([C@@H](C[C@H](C(C)C)N(C)C(=O)[C@@H](NC(=O)[C@H]2CCCCN2C)C(C)C)OC(C)=O)n1`, -28.6% (active).
